Laboratory results from the supplement of paper PMC12494721.
Counter-ions that a name gives are not always drawn.

Assays:
Details in all cases: 20 µM; incubation time: 27 h, anaerobic, 37 °C;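 for the amine columns active = adjusted P below 0.05 in both replicates with a change the same way and a mean fold change under 0.8 or over 1.25; inactive = the rest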
[1] = tested on: Clostridium sporogenes DSM 1664; assay: growth (OD595) fold change vs plate DMSO controls (fold change (ratio)); higher = more growth
Procedure, shortened: (§1)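 The reported measure is growth: the fold change against the median of DMSO controls on the plate. Absorbance at 595 nm from anaerobic 96-well mGAM cultures grown for 27 h at 37 °C was blank-subtracted, corrected for background with 20 µM compound solutions in water, and converted to OD with a calibration factor of 5. Fold changes above 1.5 appear as NA, and values are the mean of 2 biological replicates.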

Escherichia coli IAI1 [2] = assay: as above
Procedure, shortened: as §1

[3] = tested on: Klebsiella aerogenes DSM 30053; assay: as above
Procedure, shortened: as §1

[4] = tested on: Ruminococcus gnavus DSM 108212; assay: as above
Procedure, shortened: as §1

[5] = tested on: Klebsiella aerogenes DSM 30053; assay: fold change of Histamine concentration vs plate DMSO controls (fold change (ratio)); higher = more amine produced, active = hit call of the paper (significant change in both replicates, either direction)
Procedure, shortened: (§2)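 Anaerobic mGAM cultures of four gut bacterial strains were grown at 37 °C for 27 h in 80 µL wells, starting at OD 0.1 before 1:1 dilution. Compounds were at 20 µM final (sweeteners 50 µM). Whole cultures were extracted with cold acetonitrile/methanol containing 0.1% formic acid and centrifuged. Amines were quantified by LC–triple-quadrupole MS (dynamic MRM) against external calibration curves and drift-corrected within batch. Each value is the fold change versus plate DMSO controls, averaged over 2 biological replicates.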

[6] = tested on: Clostridium sporogenes DSM 1664; assay: fold change of Tryptamine concentration vs plate DMSO controls (fold change (ratio)); higher = more amine produced, active = hit call of the paper (significant change in both replicates, either direction)
Procedure, shortened: as §2

[7] = tested on: Ruminococcus gnavus DSM 108212; assay: as above
Procedure, shortened: as §2

Escherichia coli IAI1 [8] = assay: fold change of Putrescine concentration vs plate DMSO controls (fold change (ratio)); higher = more amine produced, active = hit call of the paper (significant change in both replicates, either direction)
Procedure, shortened: as §2

[9] = tested on: Klebsiella aerogenes DSM 30053; assay: as above
Procedure, shortened: as §2

Escherichia coli IAI1 [10] = assay: fold change of Cadaverine concentration vs plate DMSO controls (fold change (ratio)); higher = more amine produced, active = hit call of the paper (significant change in both replicates, either direction)
Procedure, shortened: as §2

[11] = tested on: Klebsiella aerogenes DSM 30053; assay: as above
Procedure, shortened: as §2

[12] = tested on: Ruminococcus gnavus DSM 108212; assay: fold change of 2-Phenylethylamine concentration vs plate DMSO controls (fold change (ratio)); higher = more amine produced, active = hit call of the paper (significant change in both replicates, either direction)
Procedure, shortened: as §2

| SMILES | growth [1] | growth (Escherichia coli IAI1 [2]) | growth [3] | growth [4] | fold change of Histamine concentration [5] | fold change of Tryptamine concentration [6] | fold change of Tryptamine concentration [7] | fold change of Putrescine concentration (Escherichia coli IAI1 [8]) | fold change of Putrescine concentration [9] | fold change of Cadaverine concentration (Escherichia coli IAI1 [10]) | fold change of Cadaverine concentration [11] | fold change of 2-Phenylethylamine concentration [12] |
| --- | --- | --- | --- | --- | --- | --- | --- | --- | --- | --- | --- | --- |
| C[C@]12Cc3c[nH]nc3C[C@@H]1CC[C@@H]1[C@@H]2CC[C@@]2(C)[C@H]1CC[C@]2(C)O [Stanozolol] | 1.18 | 0.985 | 1.1 | 1.05 | 0.911 (inactive) | 0.973 (inactive) | 0.976 (inactive) | 0.981 (inactive) | 0.99 (inactive) | 0.959 (inactive) | 1.02 (inactive) | 1 (inactive) |
| CN1[C@@H]2CC[C@H]1C[C@@H](OC(=O)[C@H](CO)c1ccccc1)C2 [(L) Hyoscyamine] | – | 1.03 | 1.06 | 1.08 | 0.941 (inactive) | – | 1.13 (inactive) | 0.992 (inactive) | 0.94 (inactive) | 0.923 (inactive) | 1.02 (inactive) | 1.11 (inactive) |
| S=C(NC1CCCCC1)N1CCC(c2cnc[nH]2)CC1 [Thioperamide maleate] | 0.957 | 1.03 | 1.02 | 1.03 | 1.07 (inactive) | 1.05 (inactive) | 1.02 (inactive) | 0.98 (inactive) | 1.02 (inactive) | 0.951 (inactive) | 0.987 (inactive) | 1.01 (inactive) |
| CCN[C@@H](C)Cc1cccc(C(F)(F)F)c1 [Dexfenfluramine hydrochloride] | 1.03 | 1.05 | 1.1 | 0.954 | 0.833 (inactive) | 1.28 (inactive) | 1.07 (inactive) | 1.02 (inactive) | 0.95 (inactive) | 0.869 (inactive) | 1.06 (inactive) | 1.16 (inactive) |
| CCCC(C)(COC(N)=O)COC(=O)NC(C)C (stereo unspecified) [Carisoprodol] | 1.03 | 1.01 | 1.01 | 0.919 | 1.03 (inactive) | 1.01 (inactive) | 1.02 (inactive) | 1.02 (inactive) | 1 (inactive) | 1.02 (inactive) | 1 (inactive) | 1.05 (inactive) |
| COc1ccc(-c2ccccc2)cc1NNC(=O)OC(C)C | 1.14 | 0.997 | 1 | 1.12 | 0.998 (inactive) | 0.997 (inactive) | 0.968 (inactive) | 0.991 (inactive) | 1 (inactive) | 1.03 (inactive) | 0.984 (inactive) | 0.922 (inactive) |
| OC(Cc1ccccc1Cl)(Cn1nc[nH]c1=S)C1(Cl)CC1 (stereo unspecified) | 0.971 | 1.12 | 0.969 | 0.953 | 1.04 (inactive) | 1.02 (inactive) | 0.978 (inactive) | 0.937 (inactive) | 0.96 (inactive) | 0.946 (inactive) | 0.974 (inactive) | 0.951 (inactive) |
| NCCc1c[nH]c2ccc(O)cc12 [Serotonin hydrochloride] | 0.937 | 0.985 | 0.99 | 0.934 | 1.1 (inactive) | 1.02 (inactive) | 1 (inactive) | 0.993 (inactive) | 1.08 (inactive) | 1.06 (inactive) | 1.06 (inactive) | 0.93 (inactive) |
| CC(Oc1ccc(Oc2ncc(C(F)(F)F)cc2Cl)cc1)C(=O)O (stereo unspecified) | 1.02 | 1.03 | 1.01 | 0.977 | 0.989 (inactive) | 0.943 (inactive) | 0.974 (inactive) | 1.05 (inactive) | 0.988 (inactive) | 1.04 (inactive) | 0.981 (inactive) | 0.982 (inactive) |
| NCC(CC(=O)O)c1ccc(Cl)cc1 (stereo unspecified) [Baclofen] | 1.11 | 1.17 | 1 | 1.33 | 1.04 (inactive) | 1.06 (inactive) | 1.1 (inactive) | 1.09 (inactive) | 0.988 (inactive) | 1 (inactive) | 1.03 (inactive) | 1.11 (inactive) |
| C[C@]12CC[C@H](O)CC1=CC[C@@H]1[C@@H]2CC[C@]2(C)C(=O)CC[C@@H]12 [Prasterone] | 1.17 | 1.01 | 1.04 | 1.07 | 0.984 (inactive) | 0.972 (inactive) | 0.985 (inactive) | 1 (inactive) | 0.999 (inactive) | 1.05 (inactive) | 0.991 (inactive) | 1 (inactive) |
| CN(C)C(=O)Oc1cccc([N+](C)(C)C)c1 [Neostigmine bromide] | 0.939 | 0.975 | 1.01 | 0.886 | 0.992 (inactive) | 1.07 (inactive) | 1.03 (inactive) | 0.992 (inactive) | 0.998 (inactive) | 1.02 (inactive) | 1 (inactive) | 1.01 (inactive) |
| COC(=O)NC(=S)Nc1ccccc1NC(=S)NC(=O)OC | 1.11 | 1.02 | 0.97 | 0.994 | 0.974 (inactive) | 1.02 (inactive) | 0.971 (inactive) | 0.954 (inactive) | 0.972 (inactive) | 0.974 (inactive) | 1.01 (inactive) | 0.936 (inactive) |
| C=C1CC[C@@]2(O)[C@H]3Cc4ccc(O)c5c4[C@@]2(CCN3CC2CC2)[C@H]1O5 [Nalmefene hydrochloride] | 1.08 | 0.981 | 1.02 | 1.07 | 1.02 (inactive) | 0.942 (inactive) | 0.59 (inactive) | 0.99 (inactive) | 1.02 (inactive) | 1.03 (inactive) | 1.01 (inactive) | 0.578 (inactive) |
| CC(O)(CS(=O)(=O)c1ccc(F)cc1)C(=O)Nc1ccc(C#N)c(C(F)(F)F)c1 (stereo unspecified) [Bicalutamide] | 1.06 | 1.01 | 1.08 | 1.15 | 0.914 (inactive) | 1.09 (inactive) | 1.06 (inactive) | 1.08 (inactive) | 0.973 (inactive) | 1.01 (inactive) | 1.02 (inactive) | 1.04 (inactive) |
| O=C1CC[C@@]2(O)[C@H]3Cc4ccc(O)c5c4[C@@]2(CCN3CC2CC2)[C@H]1O5 [Naltrexone hydrochloride dihydrate] | – | 0.661 | 0.69 | 0.579 | 1.03 (inactive) | – | 0.934 (inactive) | 1.02 (inactive) | 1.01 (inactive) | 0.995 (inactive) | 0.992 (inactive) | 0.896 (inactive) |
| O=C(NCCc1ncc(C(F)(F)F)cc1Cl)c1ccccc1C(F)(F)F | 1.04 | 1.04 | 1.16 | 1.22 | 0.918 (inactive) | 0.969 (inactive) | 1.04 (inactive) | 0.983 (inactive) | 1.03 (inactive) | 0.972 (inactive) | 1.04 (inactive) | 1.02 (inactive) |
| CN1[C@@H]2CC[C@H]1C[C@@H](OC(=O)C(CO)c1ccccc1)C2 (stereo partly specified) [Atropine sulfate monohydrate] | – | 0.98 | – | 0.986 | 1.03 (inactive) | – | 1.01 (inactive) | 0.982 (inactive) | 1.02 (inactive) | 0.957 (inactive) | 1.02 (inactive) | 1.01 (inactive) |
| CCOC(=O)OC1=C(c2cc(C)ccc2C)C(=O)N[C@]12CC[C@@H](OC)CC2 | 0.93 | 1.02 | 0.993 | 0.921 | 1.01 (inactive) | 0.974 (inactive) | 1.02 (inactive) | 1 (inactive) | 1 (inactive) | 0.963 (inactive) | 1 (inactive) | 1.04 (inactive) |
